Consider 18 compounds from PubChem BioAssay (NCATS).

Several values for one entry are separate records, joined by “and”; a condition that tells them apart may be missing. Identical values can stand only once. Inconclusive results are not listed. A number with no mark means an inactive call. Activity calls are given as the source filed them. The call rests on the fitted dose curve; in most records, active means well fitted curve in the direction sought with a large enough effect; inconclusive means small, poorly fitted or top-dose-only effect, or another doubt; inactive means no such curve, though single readings can be large; an effect the other way counts as inactive or inconclusive.

For assay [1], the target named is Cytochrome P450 3A7 (Homo sapiens) (UniProt P24462). Description: Cytochrome P450 family 3 subfamily A member 7 (CYP3A7) small molecule antagonists: luciferase biochemical qHTS assay (AID 1963596). Further: on the % scale 0 is the no-effect control and ±100 the full control effect; nearly all actives have a fitted effect of over 40% in size. Summed up:
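Compounds were screened in qHTS format for interference with CYP3A7 turnover of a proluciferin substrate. Reactions ran 1 h at room temperature after NADPH regeneration solution was added, then luciferin product was detected by luminescence.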

A short description of assay [2]: Cellular viability qHTS for adrenocortical cancer (ACC) cell line SW-13 (AID 1963989). Further: nearly all actives have a fitted effect of over 65% in size. Further: potency means the concentration at half of the fitted maximal effect.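 On activity (max response): cells grown in serum-free medium with ITS supplement; on the % scale 0 is the no-effect control and ±100 the full control effect.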 The conditions noted are these: SW-13 ACC cells viability, CellTiter-Glo, 48 h; activity (max response): hits give low values. Summed up: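 Viability was read as CellTiter-Glo luminescence after 48 h compound treatment (up to 46 uM final) of SW-13 cells grown serum-free; titration curves were fit with a four-parameter logistic model to give IC50 and efficacy.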

The nature of assay [3]: Cellular viability qHTS for adrenocortical cancer (ACC) cell line NCI-H295R (AID 1963990). Further: nearly all actives have a fitted effect of over 60% in size. Further: potency means the concentration at half of the fitted maximal effect. Summed up: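 CellTiter-Glo ATP luminescence, read 48 h after compound addition, measured viability of NCI-H295R adrenocortical cells grown serum-free with ITS. Final concentrations spanned up to 46 uM. Data normalized to DMSO and doxorubicin, fitted for IC50 and maximal response.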
For orientation: qHTS replaces the single test concentration by a dilution series.

The nature of assay [4]: Quantitative highthroughput screen to assess conditional lethalithy of NOMO1 cells grown in RPMI1640 with untreated serum (RPMI+s) (AID 1963876). Further: nearly all actives have a fitted effect of over 35% in size. Further: potency means the concentration at half of the fitted maximal effect.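 On viability: 100% = DMSO wells and 0% = empty wells without cells.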 Summed up:
(§1)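 Each medium arm—HPLM with 10% dialyzed FBS, or RPMI1640 with 5 mM glucose and 10% untreated or dialyzed FBS—was screened against an 11-point, 3-fold compound titration for 48 h at 37 °C, with CellTiter-Glo luminescence as endpoint.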

A short description of assay [5]: Quantitative highthroughput screen to assess conditional lethalithy of NOMO1 cells grown in RPMI1640 with dialyzed fetal bovine serum (RPMI+ds) (AID 1963877). Further: nearly all actives have a fitted effect of over 30% in size. Further: potency means the concentration at half of the fitted maximal effect.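 On viability: series mostly up to about 46 µM; 100% = DMSO control wells and 0% = empty wells.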 Summed up:
as §1

Assay [6] in a line: Quantitative highthroughput screen to assess conditional lethalithy of NOMO1 cells grown in Human Plasma-Like Medium with dialyzed fetal bovine serum (HPLM+ds) (AID 1963878). Further: nearly all actives have a fitted effect of over 35% in size. Further: potency means the concentration at half of the fitted maximal effect.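 On viability: 100% = DMSO wells and 0% = empty wells on each plate.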 Summed up:
as §1

A short description of assay [7]: Quantitative highthroughput screen to assess conditional lethalithy of P12 Ichikawa cells grown in Human Plasma-Like Medium with dialyzed fetal bovine serum (HPLM+ds) (AID 1963879). Further: nearly all actives have a fitted effect of over 35% in size. Further: potency means the concentration at half of the fitted maximal effect. On viability: series mostly up to about 46 µM. The conditions noted are these: Potency: viability. The procedure, abridged:
as §1

A short description of assay [8]: Quantitative highthroughput screen to assess conditional lethalithy of P12 Ichikawa cells grown in RPMI1640 with dialyzed fetal bovine serum (RPMI+ds) (AID 1963880). Further: nearly all actives have a fitted effect of over 35% in size. Further: potency means the concentration at half of the fitted maximal effect.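 On viability: 100% = DMSO wells and 0% = empty wells on each plate.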 The note with it: Potency: P12-Ichikawa viability. Summed up: as §1
The nature of assay [9]: Quantitative highthroughput screen to assess conditional lethalithy of P12 Ichikawa cells grown in RPMI1640 with untreated serum (RPMI+s) (AID 1963881). Further: nearly all actives have a fitted effect of over 35% in size. Further: potency means the concentration at half of the fitted maximal effect.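 On viability: series mostly up to about 46 µM; 100% = DMSO wells and 0% = empty wells without cells.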 The conditions noted are these: Potency: viability. Summed up: as §1
Assay [10] in a line: Quantitative highthroughput screen to assess conditional lethalithy of SEM cells grown in Human Plasma-Like Medium with dialyzed fetal bovine serum (HPLM+ds) (AID 1963882). Further: nearly all actives have a fitted effect of over 35% in size. Further: potency means the concentration at half of the fitted maximal effect. On viability: series mostly up to about 46 µM. Summed up:
as §1

The nature of assay [11]: Quantitative highthroughput screen to assess conditional lethalithy of SEM cells grown in RPMI1640 with dialyzed fetal bovine serum (RPMI+ds) (AID 1963884). Further: nearly all actives have a fitted effect of over 35% in size. Further: potency means the concentration at half of the fitted maximal effect.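 On viability: series mostly up to about 46 µM; 100% = DMSO control wells and 0% = empty wells without cells.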 The procedure, abridged:
as §1

Assay [12] can be described thus: Quantitative highthroughput screen to assess conditional lethalithy of SEM cells grown in RPMI1640 with unreated serum (RPMI+s) (AID 1963883). Further: nearly all actives have a fitted effect of over 35% in size. Further: potency means the concentration at half of the fitted maximal effect.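 On viability: 100% = DMSO wells and 0% = empty wells without cells.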 Summed up: as §1

Sequence of Cytochrome P450 3A7 (Homo sapiens) (P24462 whole entry, looked up): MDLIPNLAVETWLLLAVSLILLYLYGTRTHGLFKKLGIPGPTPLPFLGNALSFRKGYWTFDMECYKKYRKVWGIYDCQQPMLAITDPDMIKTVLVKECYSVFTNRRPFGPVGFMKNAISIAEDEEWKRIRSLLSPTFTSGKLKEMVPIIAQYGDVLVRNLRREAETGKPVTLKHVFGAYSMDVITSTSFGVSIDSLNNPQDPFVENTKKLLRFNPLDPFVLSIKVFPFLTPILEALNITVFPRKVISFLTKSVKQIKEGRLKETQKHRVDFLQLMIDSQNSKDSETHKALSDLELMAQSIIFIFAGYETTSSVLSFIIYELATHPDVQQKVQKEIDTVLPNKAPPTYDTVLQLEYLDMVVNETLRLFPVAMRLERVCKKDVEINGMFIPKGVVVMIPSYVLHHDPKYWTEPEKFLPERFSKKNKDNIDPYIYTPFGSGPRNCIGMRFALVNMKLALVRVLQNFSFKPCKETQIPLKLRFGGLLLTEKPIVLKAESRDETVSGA

With `Cc1ccc(S(=O)(=O)NC(=O)NC2CCCC2)cc1`, the Potency result in assay [1] and in assay [3] was “inactive” throughout. The activity (max response) in assay [2] was 10.7%.
`O=C(NC[C@H](O)CN1CCc2ccccc2C1)c1cc(NC2COC2)ncn1`: the Potency entry in [1], in assay [4], in assay [5], in assay [6], in assay [7] and in assay [8] was “inactive” in each case. Further, the Potency result in [3] is “inactive”. Also, the activity (max response) in [2] is -16.9%.
With `CCNC(=O)Nc1ccc(Oc2ncnc(N)c2C=NOC)cc1Cl`, the Potency result in assay [1], in assay [4], in [5], in assay [6], in [7] and in assay [8] was “inactive” in each case. For the same compound, the Potency result in [9] was “inactive”. Further, the figures for the Potency in assay [10] and in assay [11] were 1050 nM (active) and 935 nM (active), respectively.
Regarding `CS(=O)(=O)OCCCCOS(C)(=O)=O`, the Potency entry in [1] and in assay [3] was “inactive” throughout. In addition, the Potency in [12] and in [11] was 20900 nM (active) in each case. The activity (max response) in [2] is 4.16%.
For `N#C[C@H]1C[C@H]2C[C@@H]2N1C(=O)[C@@H](N)C12CC3CC(CC(O)(C3)C1)C2`, the Potency result in assay [1], in [8], in assay [9], in assay [11] and in assay [3] was “inactive” each time. Also, in assay [6], the Potency was 10500 nM (active).
Consider `CCCCc1ccc2nc(NC(=O)OC)[nH]c2c1`, for which the Potency entry in assay [1] was “inactive”. The Potency in assay [7] was 93.5 nM (active); in [9] it was 83.3 nM (active); in [12] it was 59 nM (active); in [11], 41.8 nM (active); in assay [2], 51.7 nM (active) and 282 nM (active); in assay [3], 103 nM (active) and 224 nM (active).
For `COc1ccc(CCN2CCN(CCCc3ccccc3)CC2)cc1OC`, the Potency result in assay [1], in assay [4], in [6], in assay [7], in assay [9] and in [10] was “inactive” in each case. In addition, the Potency result in [12], in [11] and in assay [3] was “inactive” each time. In addition, the activity (max response) in assay [2] is -13%.
Consider `CC1(C)O[C@@H]2C[C@H]3[C@@H]4C[C@H](F)C5=CC(=O)CC[C@]5(C)[C@H]4[C@@H](O)C[C@]3(C)[C@]2(C(=O)CO)O1`, for which, in [1], the Potency entry is “inactive”. For the same compound, the activity (max response) in [2] was 3.69%.
Turning to `COc1cc(Nc2ncc3c(n2)-c2ccc(Cl)cc2C(c2c(F)cccc2OC)=NC3)ccc1C(=O)O`, the Potency entry in assay [1] is “inactive”. The Potency in assay [4] is 83.3 nM (active); in [5] it was 66.2 nM (active); in assay [7], 74.3 nM (active); in assay [9], 59 nM (active); in [3], 2.24 µM (active).
For `CCO/C([O-])=N/c1c[n+](N2CCOCC2)no1`, the Potency result in [1] is “inactive”. The activity (max response) in assay [2] is -2.98%.
On to `c1ccc2[nH]c(-c3cscn3)nc2c1`, for which the Potency entry in [1], in assay [4], in assay [5] and in assay [3] was “inactive” in each case. The Potency was 8330 nM (active) in assay [6] and 9350 nM (active) in [7]. In addition, the activity (max response) in assay [2] was -9.06% and -18.4%.
For the compound `N[C@H]1CN(c2c(F)cc3c(=O)c(C(=O)O)cn(C4C[C@@H]4F)c3c2Cl)CC12CC2` (stereo not given in full), the Potency result in [1], in [5], in assay [7], in assay [9], in assay [12] and in assay [3] was “inactive” in each case. The activity (max response) in assay [2] was 4.52%.
Regarding `CC1c2ccccc2CN1NC(=O)c1ccc(Cl)c(S(N)(=O)=O)c1` (stereo not given), the Potency entry in assay [1] and in assay [3] was “inactive” in each case. Also, the activity (max response) in assay [2] was -11.8%.
On to `CCOC(=O)N1CCN([N+]([O-])=NOc2ccc([N+](=O)[O-])cc2C#N)CC1`, for which the Potency entry in [1] was “inactive”. Moreover, the Potency in assay [4] is 3320 nM (active); in [5] it was 2960 nM (active); in assay [7], 1050 nM (active); in assay [8] it was 1050 nM (active); in assay [9] it was 1050 nM (active); in [10], 1180 nM (active). For the same compound, the Potency in [12] and in [11] was 1050 nM (active) throughout.
As to `CN1CCN(c2ccc(OC(F)(F)F)c(Nc3ncc4c(n3)-c3c(c(C(N)=O)nn3CCO)CC4)c2)CC1`, the Potency entry in assay [1] is “inactive”. Moreover, the Potency in [2] was 100 nM (active).
For `NS(=O)(=O)c1ccc(N2CCCCS2(=O)=O)cc1`, the Potency entry in assay [1] and in assay [3] was “inactive” throughout. Also, the activity (max response) in assay [2] is 16.4%.
Regarding `COc1ccc([C@@H]2CC(=O)c3c(O)cc(O[C@@H]4O[C@H](CO[C@@H]5O[C@@H](C)[C@H](O)[C@@H](O)[C@@H]5O)[C@@H](O)[C@H](O)[C@@H]4O)cc3O2)cc1O`, the Potency entry in [1], in [4], in [5], in [6], in assay [7] and in assay [8] was “inactive” throughout. The Potency result in assay [10], in assay [12] and in assay [11] was “inactive” throughout.
As to `CC(=O)Nc1ccc(OCC(O)CNC(C)C)cc1` (stereo not given), the Potency entry in [1] was “inactive”. Further, the activity (max response) in [2] is 9.26%.
